Measured values taken from PubChem BioAssay AID1159580 (chemical genetic matrix, 2015).
Among all 5,500 compounds or so, about 2,000 (36%) were called active. Not shown: some 18% with an inconclusive outcome. No stated cut-off is given here; in the data, active means normalized growth mostly below about 0.91 (no sharp cut-off); inconclusive means no clear call, values can overlap the other calls; inactive means mostly above about 0.92. The list shows a part of the results.

Assay: chemical genetic growth profiling, strain panel (AID 1159580);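 further: tested at 20 µM; growth read once vehicle control cultures reached saturation at 30 °C; 1 = growth at the plate median or of vehicle wells; lower values mean less growth of the strain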
Conditions: growth OD
[1] = S. cerevisiae deletion strains, locus YDL101C, strain DUN1, active compounds read low
[2] = S. cerevisiae deletion strains, locus YHR030C, strain SLT2, active compounds read low
[3] = S. cerevisiae deletion strains, locus YAL013W, strain DEP1, active compounds read low
[4] = S. cerevisiae deletion strains, locus YBR229C, strain ROT2, active compounds read low
[5] = S. cerevisiae deletion strains, locus YDR150W, strain NUM1, active compounds read low
[6] = S. cerevisiae deletion strains, locus YEL061C, strain CIN8, active compounds read low
[7] = S. cerevisiae deletion strains, locus YGR078C, strain PAC10, active compounds read low
[8] = S. cerevisiae deletion strains, locus YHR087W, strain rtc3, active compounds read low
[9] = S. cerevisiae deletion strains, locus YJR043C, strain POL32, active compounds read low
[10] = S. cerevisiae deletion strains, locus YJR075W, strain HOC1, active compounds read low
[11] = S. cerevisiae deletion strains, locus YLR039C, strain RIC1, active compounds read low
[12] = S. cerevisiae deletion strains, locus YLR058C, strain SHM2 (second series), active compounds read low
[13] = S. cerevisiae deletion strains, locus YLR085C, strain ARP6, active compounds read low
[14] = S. cerevisiae deletion strains, locus YLR262C, strain YPT6, active compounds read low
[15] = S. cerevisiae deletion strains, locus YML094W, strain GIM5, active compounds read low
[16] = S. cerevisiae deletion strains, locus YMR219W, strain ESC1, active compounds read low
[17] = S. cerevisiae deletion strains, locus YMR263W, strain SAP30, active compounds read low
[18] = S. cerevisiae deletion strains, locus YMR307W, strain GAS1, active compounds read low
[19] = S. cerevisiae deletion strains, locus YNL153C, strain GIM3, active compounds read low
[20] = S. cerevisiae deletion strains, locus YNL298W, strain CLA4 (second series), active compounds read low
[21] = S. cerevisiae deletion strains, locus YNL322C, strain KRE1, active compounds read low
[22] = S. cerevisiae deletion strains, locus YNR030W, strain Alg12, active compounds read low
[23] = S. cerevisiae deletion strains, locus YPL055C, strain LGE1, active compounds read low
[24] = S. cerevisiae deletion strains, locus YPL241C, strain CIN2, active compounds read low
[25] = S. cerevisiae deletion strains, locus YPR135W, strain CTF4, active compounds read low

Measured: normalized growth

O=C(Nc1ccc(F)c(Cl)c1)c1ccccc1O
inactive: S. cerevisiae deletion strains, locus YAR019C, strain CDC15, active compounds read low 0.9 | S. cerevisiae deletion strains, locus YBR136W, strain MEC1, active compounds read low 0.899 | S. cerevisiae deletion strains, locus YBR160W, strain CDC28, active compounds read low 0.899 | S. cerevisiae deletion strains, locus YDL028C, strain MPS1, active compounds read low 0.897 | [1] 0.951 | S. cerevisiae deletion strains, locus YDL214C, strain PRR2, active compounds read low 0.83 | S. cerevisiae deletion strains, locus YDR054C, strain cdc34, active compounds read low 0.885 | S. cerevisiae deletion strains, locus YDR477W, strain SNF1, active compounds read low 0.834 | S. cerevisiae deletion strains, locus YER123W, strain YCK3, active compounds read low 0.76 | S. cerevisiae deletion strains, locus YER133W, strain GLC7, active compounds read low 0.862 | S. cerevisiae deletion strains, locus YFL029C, strain CAK1, active compounds read low 0.884 | S. cerevisiae deletion strains, locus YFR019W, strain FAB1, active compounds read low 0.904 | S. cerevisiae deletion strains, locus YGR040W, strain KSS1, active compounds read low 0.819 | S. cerevisiae deletion strains, locus YGR052W, strain FMP48, active compounds read low 0.8 | S. cerevisiae deletion strains, locus YGR092W, strain DBF2, active compounds read low 0.519 | S. cerevisiae deletion strains, locus YHR079C, strain IRE1, active compounds read low 0.632 | S. cerevisiae deletion strains, locus YHR082C, strain KSP1, active compounds read low 0.76 | S. cerevisiae deletion strains, locus YHR205W, strain SCH9, active compounds read low 0.747 | S. cerevisiae deletion strains, locus YIL147C, strain SLN1, active compounds read low 0.895 | S. cerevisiae deletion strains, locus YJL095W, strain BCK1, active compounds read low 0.676 | S. cerevisiae deletion strains, locus YJL128C, strain PBS2, active compounds read low 0.846 | S. cerevisiae deletion strains, locus YJL157C, strain FAR1, active compounds read low 0.803 | S. cerevisiae deletion strains, locus YJR066W, strain TOR1 (second series), active compounds read low 0.882 | S. cerevisiae deletion strains, locus YJR066W, strain TOR1, active compounds read low 0.745 | S. cerevisiae deletion strains, locus YKL048C, strain ELM1, active compounds read low 0.893 | S. cerevisiae deletion strains, locus YKL067W, strain YNK1, active compounds read low 0.825 | S. cerevisiae deletion strains, locus YKL101W, strain HSL1, active compounds read low 0.807 | S. cerevisiae deletion strains, locus YKL203C, strain TOR2, active compounds read low 0.863 | S. cerevisiae deletion strains, locus YLR133W, strain CKI1, active compounds read low 0.762 | S. cerevisiae deletion strains, locus YLR403W, strain SFP1, active compounds read low 0.743 | S. cerevisiae deletion strains, locus YML070W, strain DAK1, active compounds read low 0.777 | S. cerevisiae deletion strains, locus YMR001C, strain CDC5, active compounds read low 0.891 | S. cerevisiae deletion strains, locus YMR205C, strain PFK2 (second series), active compounds read low 0.769 | S. cerevisiae deletion strains, locus YMR277W, strain FCP1, active compounds read low 0.9 | S. cerevisiae deletion strains, locus YNL020C, strain ARK1, active compounds read low 0.745 | S. cerevisiae deletion strains, locus YNL161W, strain CBK1, active compounds read low 0.904 | S. cerevisiae deletion strains, locus YNL183C, strain NPR1, active compounds read low 0.759 | S. cerevisiae deletion strains, locus YNL207W, strain RIO2, active compounds read low 0.893 | S. cerevisiae deletion strains, locus YNL222W, strain SSU72, active compounds read low 0.906 | S. cerevisiae deletion strains, locus YNL307C, strain MCK1 (second series), active compounds read low 0.833 | S. cerevisiae deletion strains, locus YOL078W, strain AVO1, active compounds read low 0.897 | S. cerevisiae deletion strains, locus YOL136C, strain PFK27, active compounds read low 0.846 | S. cerevisiae deletion strains, locus YOR061W, strain CKA2, active compounds read low 0.842 | S. cerevisiae deletion strains, locus YOR119C, strain RIO1, active compounds read low 0.936 | S. cerevisiae deletion strains, locus YOR231W, strain MKK1, active compounds read low 0.829 | S. cerevisiae deletion strains, locus YOR329C, strain SCD5, active compounds read low 0.913 | S. cerevisiae deletion strains, locus YPL031C, strain PHO85, active compounds read low 0.796 | S. cerevisiae deletion strains, locus YPL153C, strain RAD53, active compounds read low 0.799 | S. cerevisiae deletion strains, locus YPL204W, strain HRR25, active compounds read low 0.797 | S. cerevisiae deletion strains, locus YPR106W, strain ISR1, active compounds read low 0.911 | S. cerevisiae deletion strains, locus YPR111W, strain DBF20, active compounds read low 0.887 | S. cerevisiae deletion strains, strain NNK1, active compounds read low 0.899 | S. cerevisiae deletion strains, strain TSCII, active compounds read low 0.892
active: S. cerevisiae deletion strains, locus YBL105C, strain PKC1, active compounds read low 0.897 | S. cerevisiae deletion strains, locus YBR135W, strain CKS1, active compounds read low 0.888 | S. cerevisiae deletion strains, locus YDL017W, strain CDC7, active compounds read low 0.895 | S. cerevisiae deletion strains, locus YDL108W, strain KIN28, active compounds read low 0.896 | S. cerevisiae deletion strains, locus YDL132W, strain cdc53, active compounds read low 0.879 | S. cerevisiae deletion strains, locus YDR052C, strain DBF4, active compounds read low 0.884 | S. cerevisiae deletion strains, locus YDR226W, strain ADK1, active compounds read low 0.877 | S. cerevisiae deletion strains, locus YFL009W, strain cdc4, active compounds read low 0.888 | S. cerevisiae deletion strains, locus YFR003C, strain YPI1, active compounds read low 0.897 | S. cerevisiae deletion strains, locus YFR028C, strain CDC14, active compounds read low 0.884 | [2] 0.768 | S. cerevisiae deletion strains, locus YJR016C, strain ILV3, active compounds read low 0.895 | S. cerevisiae deletion strains, locus YKL193C, strain SDS22, active compounds read low 0.885 | S. cerevisiae deletion strains, locus YLR113W, strain HOG1, active compounds read low 0.669 | S. cerevisiae deletion strains, locus YNL006W, strain LST8, active compounds read low 0.893 | S. cerevisiae deletion strains, locus YPL209C, strain IPL1, active compounds read low 0.895 | S. cerevisiae deletion strains, locus YPL256C, strain CLN2, active compounds read low 0.756 | S. cerevisiae deletion strains, locus YPR025C, strain CCL1, active compounds read low 0.894

CCc1ccccc1NC(C)=O
inactive: [3] 1.04 | [4] 1 | [1] 1.01 | [5] 1.01 | [6] 1.02 | [7] 1 | [2] 1.08 | [8] 1.01 | S. cerevisiae deletion strains, locus YJL187C, strain SWE1, active compounds read low 1 | [9] 0.995 | [10] 0.997 | [11] 0.992 | [12] 0.997 | [13] 1.01 | [14] 1.06 | [15] 1.03 | [16] 1.01 | [17] 0.998 | [18] 0.972 | [19] 1.01 | [20] 1.03 | [21] 0.993 | [22] 1.03 | [23] 0.901 | [24] 1.01 | [25] 1.24 | S. cerevisiae strains, strain wild type, active compounds read low 0.985

O=C(Nc1ccccc1)NC1CCCC1
inactive: [3] 1.02 | [4] 0.983 | S. cerevisiae deletion strains, locus YCL061C, strain MRC1, active compounds read low 1.02 | [1] 0.989 | S. cerevisiae deletion strains, locus YDL134C, strain PPH21, active compounds read low 1.01 | [5] 0.983 | [6] 0.965 | [7] 1.01 | [2] 1.07 | [8] 0.997 | [9] 1.04 | [10] 0.992 | S. cerevisiae deletion strains, locus YKL190W, strain CNB1, active compounds read low 0.991 | [11] 1.01 | [12] 0.997 | [13] 0.991 | [14] 1.05 | [15] 0.96 | [16] 0.997 | [17] 1.01 | [18] 1.03 | S. cerevisiae deletion strains, locus YNL128W, strain TEP1, active compounds read low 0.941 | [19] 1.01 | [20] 0.985 | [21] 0.996 | [22] 1 | [23] 1.02 | [24] 0.99 | [25] 1.13
